This is an account of results in PubChem BioAssay AID1851 (National Center for Advancing Translational Sciences (NCATS), 2009).

The structures appear in SMILES notation. Hit rate of the full screen: of about 16,000 compounds, about 5,700 (36%) were called active. Roughly 24% stayed inconclusive and do not appear here. The list shows a part of the results. A number with no mark means an inactive call. The call rests on the fitted dose curve; in most records, active means well fitted curve in the direction sought with a large enough effect; inconclusive means small, poorly fitted or top-dose-only effect, or effect the other way; inactive means no such curve, though single readings can be large or run the other way.
On the % scale 0 is the no-effect control and ±100 the full control effect.

In this test the target is Cytochrome P450 1A2 (Homo sapiens) (UniProt P05177). Briefly: Cytochrome panel assay with activity outcomes. To be noted: recombinant CYP, pro-luciferin dealkylation, luminescence, p450-cyp1a2; series mostly up to 57.1 µM; activity, negative = inhibition: at the top concentration.
Sequence of Cytochrome P450 1A2 (Homo sapiens) (P05177 whole entry, looked up): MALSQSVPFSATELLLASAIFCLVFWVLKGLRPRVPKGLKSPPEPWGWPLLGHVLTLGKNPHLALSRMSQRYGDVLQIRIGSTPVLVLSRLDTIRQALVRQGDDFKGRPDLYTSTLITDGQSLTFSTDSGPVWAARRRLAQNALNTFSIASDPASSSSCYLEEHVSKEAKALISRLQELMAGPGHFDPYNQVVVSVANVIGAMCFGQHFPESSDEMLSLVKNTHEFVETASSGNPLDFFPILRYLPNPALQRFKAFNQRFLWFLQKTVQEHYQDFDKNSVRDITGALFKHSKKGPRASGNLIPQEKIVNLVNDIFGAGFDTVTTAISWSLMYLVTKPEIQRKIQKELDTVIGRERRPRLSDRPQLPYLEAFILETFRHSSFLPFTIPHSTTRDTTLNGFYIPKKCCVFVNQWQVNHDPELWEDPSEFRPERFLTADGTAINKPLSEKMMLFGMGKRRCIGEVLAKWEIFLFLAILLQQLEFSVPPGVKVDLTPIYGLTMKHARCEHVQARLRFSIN
For the compound `C[C@H](CCC(=O)O)[C@H]1CC[C@]2(C)[C@@H]3C(=O)C[C@H]4C(C)(C)[C@@H](O)CC[C@]4(C)[C@H]3C(=O)C[C@@]12C`, the activity, negative = inhibition is -10.7% [at 11.4 µM].

In the case of `N#CC(=C(/N)Sc1ccccc1N)/C(C#N)=C(/N)Sc1ccccc1N`, the half-maximal activity concentration (AC50) was 31.6 µM (active).

On to `Cc1cc(C)c(-n2c(O)c(C=NCCN3CCOCC3)c(=O)[nH]c2=O)c(C)c1`, for which the “activity, negative = inhibition” value is -0.0514%.

`O=C(Nc1cccc2ccccc12)c1nn(C23CC4CC(CC(C4)C2)C3)cc1Br`: the “activity, negative = inhibition” value is -12.6%.

Consider `CC(=O)NCCc1c[nH]c2ccccc12`, for which the AC50 is 15.8 µM (active).

Regarding `CC(C)[C@]1(O)[C@@H](OC(=O)c2ccc[nH]2)[C@]2(O)[C@@]3(C)C[C@@]4(O)O[C@@]5([C@H](O)[C@@H](C)CC[C@]35O)[C@]2(O)[C@]41C`, the activity, negative = inhibition is -17.2% [at 2.29 µM].

As to `O=[N+]([O-])c1ccc(N2CCNCC2)cc1NC1CC1`, the half-maximal activity concentration (AC50) is 0.708 µM (active).

For `C[n+]1c(/C=C\c2ccc(O)c3ncccc23)[se]c2ccccc21`, the “activity, negative = inhibition” value was -22.7% [at 2.29 µM].

Turning to `CS(=O)(=O)O[C@H]1CN2CCC1CC2`, the “activity, negative = inhibition” value is -18.7% [at 11.4 µM].

In the case of `O=C(O)CS(=O)(=O)C(c1ccccc1)c1ccccc1`, the “activity, negative = inhibition” value was -15.7% [at 2.29 µM].

`CC(C)CN1CC2(CCN(C(=O)c3ccncc3)CC2)C1`: the “activity, negative = inhibition” value is -7.67%.

Consider `CCCC(=O)Nc1ccc(N2CCN(CC)CC2)c(Cl)c1`, for which the “activity, negative = inhibition” value was -11.9%.

With `Cc1ccccc1-c1cncnc1NCCc1cnc[nH]1`, the half-maximal activity concentration (AC50) is 5.01 µM (active).

With `c1ccc(CN2CC[C@@]3(CCCNC3)C2)cc1`, the “activity, negative = inhibition” value is -5.11%.

Regarding `Cc1c([C@@H](C)[C@H]2NC[C@H](C)C[C@@H]2O)ccc2c1C[C@@H]1[C@H]2CC=C2C[C@@H](O)CC[C@@]21C`, the activity, negative = inhibition is 1.34% [at 2.29 µM].

Take `COc1cc2c(cc1OC)[C@]13CC[N@+]4(C)CC5=CCO[C@H]6CC(=O)N2[C@@H]1[C@@H]6[C@@H]5C[C@]34O`: the activity, negative = inhibition was -11.4% [at 2.29 µM].

For `COc1ccn(C)c(=O)c1C#N`, the “activity, negative = inhibition” value is -9.26% [at 25.6 µM].

As for `C[N+]1(C)CCN(c2ccccc2)CC1`, the “activity, negative = inhibition” value is 9.07%.

As for `COC(=O)[C@H]1C(=O)c2ccccc2O[C@@](C(=O)OC)(c2ccccc2)[C@@H]1c1ccccc1`, the activity, negative = inhibition is 6.39% [at 11.4 µM].

For the compound `N[C@@H](CP(=O)(O)O)C(=O)O`, the activity, negative = inhibition was -12.6% [at 11.4 µM].

Take `Cc1sc2ccccc2c1CC1=NCCN1`: the AC50 is 2.51 µM (active).

As to `C[C@H](NC(C)(C)C)C(=O)c1cccc(Cl)c1`, the AC50 entry is “inactive”.

Regarding `COc1cc([C@@H](O)CN)ccc1O`, the AC50 entry was “inactive”.

Consider `N=C(N)n1cc(/C=N\N=C(N)N)cn1`, for which the “activity, negative = inhibition” value was 7.8% [at 2.29 µM].

As for `Oc1ccc2c3c1O[C@H]1c4[nH]c5ccccc5c4C[C@]4(O)[C@H](C2)N(CC2CC2)CC[C@@]314`, the “activity, negative = inhibition” value is -1.2%.

Turning to `C[N+]1(C)CCO[C@](O)(c2ccc(-c3ccc([C@]4(O)C[N+](C)(C)CCO4)cc3)cc2)C1`, the “activity, negative = inhibition” value is -2.4% [at 25.6 µM].

In the case of `COc1cc2c(cc1O)C[C@H]1c3c(cc(O)c(OC)c3-2)CCN1C`, the AC50 was 2.51 µM (active).

As to `CC(C)CNC(=S)NC1CC2CCCC(C1)N2Cc1ccco1` (configuration not stated), the “activity, negative = inhibition” value is 4.27%.

Regarding `C[C@@]12CC[C@H](O)C[C@@H]1CC[C@@H]1[C@@H]2CC[C@@]2(C)[C@@H](C3=CC(=O)OC3)[C@H](O)C[C@]12O`, the activity, negative = inhibition was -18.3% [at 11.4 µM].

Consider `[N-]=[N+]=CC(=O)CC[C@H](N)C(=O)O`, for which the “activity, negative = inhibition” value was -10.9% [at 11.4 µM].

In the case of `CCCCN1C(=O)/C(=C/c2ccc(N(C)C)cc2)C(=O)N(Cc2ccco2)C1=O`, the AC50 is 15.8 µM (active).

With `O=C(Nc1cccc(F)c1)N1CC2(CCNCC2)C1`, the “activity, negative = inhibition” value was -5.1%.

Turning to `CNCCCc1ccccc1`, the “activity, negative = inhibition” value is -2.27%.

With `c1ccc2c(N3CCNCC3)cccc2c1`, the concentration at half-maximal activity (AC50) is 10 µM (active).

For the compound `COc1cc(CCN)ccc1O`, the “activity, negative = inhibition” value was -19.4%.

For `CC(=O)Nc1ccccc1C(=O)OCC(=O)c1ccc2ccccc2c1`, the AC50 is 3.16 µM (active).

Regarding `O=C(NC1CCCCC1)NC1CC2CCC(C1)N2Cc1nnnn1Cc1ccc2c(c1)OCO2` (configuration not stated), the “activity, negative = inhibition” value is -28.4%.

Take `O=P(O)(O)c1ccccc1` (tested in a mixture with another compound): the activity, negative = inhibition was 7.14% [at 11.4 µM].

Turning to `CCCCC/C=C\C/C=C\C/C=C\C/C=C\CCCC(=O)NCC(=O)O`, the “activity, negative = inhibition” value is -16.2%.

Consider `N=C(N)c1ccc(-c2ccc(-c3ccc(C(=N)N)cc3)o2)cc1`, for which the activity, negative = inhibition was -1.35% [at 11.4 µM].

As for `CN1C(=O)C(=Cc2ccc(N3CCCCCC3)o2)C(=O)N(C)C1=S`, the AC50 was 1.58 µM (active).

As for `CCOc1ccc2c(c1)C(C)=CC(C)(C)N2`, the concentration at half-maximal activity (AC50) is 5.01 µM (active).

On to `CC(=O)[C@@H]1CC[C@@H]2[C@@H]3CC=C4C[C@H](OS(=O)(=O)O)CC[C@@]4(C)[C@H]3CC[C@]21C`, for which the “activity, negative = inhibition” value is -7.33%.

With `O=C(Nc1ccc(Cl)cc1C(=O)c1ccccc1)c1ccco1`, the AC50 is 2.51 µM (active).

For the compound `CNC(=O)OCC[N+](C)(C)C`, the “activity, negative = inhibition” value is 10.7%.

Turning to `NCCCNCCSP(=O)(O)O`, the “activity, negative = inhibition” value is -7.82%.

As to `N[C@H](Cc1c[nH]c2ccccc12)P(=O)(O)O`, the activity, negative = inhibition is -15.7% [at 11.4 µM].

As to `CCN1CCC2(CC1)NC(CO)(CO)CO2`, the “activity, negative = inhibition” value is 2.62%.

As for `NCCP(=O)(O)O`, the activity, negative = inhibition is -12.9% [at 11.4 µM].

`CC[C@H]1CN2CC[C@@H]1C[C@H]2[C@@H](O)c1ccnc2ccc(OC)cc12`: the activity, negative = inhibition was -5.06% [at 25.6 µM].

As for `Clc1cccc(N2CCNCC2)c1`, the AC50 is 15.8 µM (active).

On to `Cc1c(C(=O)c2ccc3ccccc3c2)c2cccc3c2n1[C@H](CN1CCOCC1)CO3`, for which the “activity, negative = inhibition” value was -21.2%.

For `CN(C)C(=O)Oc1ccc[n+](C)c1`, the AC50 result was “inactive”.

For `OC(c1ccccc1)(c1ccccc1)C1CCNCC1`, the AC50 entry is “inactive”.

Turning to `O=C(Nc1ccc(Cl)cc1)Nc1nccs1`, the half-maximal activity concentration (AC50) is 0.141 µM (active).

Turning to `Oc1ccc([C@H](O)[C@@H]2CCCCN2)cc1O`, the “activity, negative = inhibition” value was -3.47% [at 11.4 µM].

`c1cc(N2CCCC3(CCNCC3)C2)ccn1`: the “activity, negative = inhibition” value was -4.56%.

The AC50 is the concentration giving half of the maximal activity seen.
